Several values for one entry are separate records, joined by “and”; a condition that tells them apart may be missing. Equal values may be shown once. Records with an inconclusive call do not appear. A structure can be active in one record and inactive in another. Activity calls are given as the source filed them. Rule for the calls, unless noted: active = hit-call score of the fitted dose curve at least 0.9, where 1 is the maximum; inactive = score below 0.9.
How the values were obtained:
[1] = molecular target: Oxysterols receptor LXR-alpha (Homo sapiens) (UniProt Q13133); experiment: ATG_LXRa_TRANS: Attagene TRANS-FACTORIAL HepG2 Assay for human Liver X Receptor alpha (LXRa) (AID 2282980; active = hit-call score of the fitted dose curve at least 0.9, where 1 is the maximum); conditions: HepG2 Attagene TRANS reporter, LXRa transactivation
Chain of Oxysterols receptor LXR-alpha (Homo sapiens) (Q13133 whole entry, looked up, the tested form may be a part): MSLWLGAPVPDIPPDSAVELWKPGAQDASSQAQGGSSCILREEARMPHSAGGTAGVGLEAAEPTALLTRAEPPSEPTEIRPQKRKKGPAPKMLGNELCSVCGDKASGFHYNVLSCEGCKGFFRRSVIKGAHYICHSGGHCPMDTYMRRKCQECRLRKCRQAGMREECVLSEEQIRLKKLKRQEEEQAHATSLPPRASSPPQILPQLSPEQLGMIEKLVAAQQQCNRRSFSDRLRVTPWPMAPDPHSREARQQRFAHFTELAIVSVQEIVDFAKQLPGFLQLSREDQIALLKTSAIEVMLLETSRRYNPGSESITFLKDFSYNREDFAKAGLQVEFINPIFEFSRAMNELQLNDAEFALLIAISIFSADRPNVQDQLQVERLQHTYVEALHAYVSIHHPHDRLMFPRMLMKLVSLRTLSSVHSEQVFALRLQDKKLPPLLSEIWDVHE
Outline: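 Read-out: reporter transcript levels by RT-PCR plus capillary electrophoresis, fluorescence intensity. Transiently transfected HepG2, exogenous NR-GAL4 chimera, GAL4-UAS reporters; 24 h compound exposure. Activity = increase over DMSO negative control.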

[2] = molecular target: Oxysterols receptor LXR-beta (Homo sapiens) (UniProt P55055); experiment: ATG_LXRb_TRANS: Attagene TRANS-FACTORIAL HepG2 Assay for human Liver X Receptor beta (LXRb) (AID 2282981; active = hit-call score of the fitted dose curve at least 0.9, where 1 is the maximum); conditions: HepG2 Attagene TRANS GAL4-LXRb reporter, mRNA
Chain of Oxysterols receptor LXR-beta (Homo sapiens) (P55055 whole entry, looked up, the tested form may be a part): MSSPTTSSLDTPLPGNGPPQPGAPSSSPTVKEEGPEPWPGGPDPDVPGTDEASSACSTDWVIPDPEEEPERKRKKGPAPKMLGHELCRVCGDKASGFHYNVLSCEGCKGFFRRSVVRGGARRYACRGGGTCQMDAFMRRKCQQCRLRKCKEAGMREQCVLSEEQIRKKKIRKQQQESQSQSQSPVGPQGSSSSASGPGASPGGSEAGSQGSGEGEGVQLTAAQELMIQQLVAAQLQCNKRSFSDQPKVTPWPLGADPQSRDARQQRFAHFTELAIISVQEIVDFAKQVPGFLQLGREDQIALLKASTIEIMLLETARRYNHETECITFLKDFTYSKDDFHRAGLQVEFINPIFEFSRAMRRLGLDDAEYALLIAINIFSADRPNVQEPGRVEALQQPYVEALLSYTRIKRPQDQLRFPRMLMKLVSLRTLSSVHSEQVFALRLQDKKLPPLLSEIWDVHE
Outline: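 Readout: fluorescent reporter mRNA fragments resolved by capillary electrophoresis after RT-PCR. System: transiently transfected human HepG2, exogenous LXRb-Gal4 chimera driving GAL4-UAS reporter, 24 h dosing. Activity fitted upward against DMSO baseline.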

[3] = molecular target: Hepatocyte nuclear factor 4-alpha (Homo sapiens) (UniProt P41235); experiment: ATG_HNF4a_TRANS: Attagene TRANS-FACTORIAL HepG2 Assay for human Hepatocyte Nuclear Factor 4 alpha (HNF4a) (AID 2282982; active = hit-call score of the fitted dose curve at least 0.9, where 1 is the maximum); conditions: HepG2 HNF4a transactivation reporter, mRNA readout
Chain of Hepatocyte nuclear factor 4-alpha (Homo sapiens) (P41235 whole entry, looked up): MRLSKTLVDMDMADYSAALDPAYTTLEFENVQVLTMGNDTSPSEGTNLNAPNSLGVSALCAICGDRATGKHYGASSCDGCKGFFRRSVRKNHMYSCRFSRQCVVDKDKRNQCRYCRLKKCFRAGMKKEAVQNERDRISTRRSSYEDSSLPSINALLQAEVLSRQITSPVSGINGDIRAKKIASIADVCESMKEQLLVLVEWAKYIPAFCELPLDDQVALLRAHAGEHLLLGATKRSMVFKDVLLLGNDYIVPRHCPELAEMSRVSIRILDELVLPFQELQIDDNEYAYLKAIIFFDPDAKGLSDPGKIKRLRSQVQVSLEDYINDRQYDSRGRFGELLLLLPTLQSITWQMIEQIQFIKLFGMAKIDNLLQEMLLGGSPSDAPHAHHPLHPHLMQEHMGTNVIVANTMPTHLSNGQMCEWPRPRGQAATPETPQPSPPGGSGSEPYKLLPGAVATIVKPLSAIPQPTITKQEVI
Outline: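 Transient MRTU transfection of HepG2, 24 h dosing. Readout: reporter mRNA via RT-PCR + capillary electrophoresis, fluorescence; activity fit upward relative to DMSO control.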

[4] = molecular target: Transcriptional activator Myb (Homo sapiens) (UniProt P10242); experiment: ATG_Myb_CIS: Attagene CIS-FACTORIAL HepG2 Assay for human Myeloblastosis (Myb) Proto-Oncogene Transcription Factor (AID 2282986); conditions: HepG2 Attagene CIS-FACTORIAL Myb reporter transcription; actives raise or lower the signal
Chain of Transcriptional activator Myb (Homo sapiens) (P10242 whole entry, looked up): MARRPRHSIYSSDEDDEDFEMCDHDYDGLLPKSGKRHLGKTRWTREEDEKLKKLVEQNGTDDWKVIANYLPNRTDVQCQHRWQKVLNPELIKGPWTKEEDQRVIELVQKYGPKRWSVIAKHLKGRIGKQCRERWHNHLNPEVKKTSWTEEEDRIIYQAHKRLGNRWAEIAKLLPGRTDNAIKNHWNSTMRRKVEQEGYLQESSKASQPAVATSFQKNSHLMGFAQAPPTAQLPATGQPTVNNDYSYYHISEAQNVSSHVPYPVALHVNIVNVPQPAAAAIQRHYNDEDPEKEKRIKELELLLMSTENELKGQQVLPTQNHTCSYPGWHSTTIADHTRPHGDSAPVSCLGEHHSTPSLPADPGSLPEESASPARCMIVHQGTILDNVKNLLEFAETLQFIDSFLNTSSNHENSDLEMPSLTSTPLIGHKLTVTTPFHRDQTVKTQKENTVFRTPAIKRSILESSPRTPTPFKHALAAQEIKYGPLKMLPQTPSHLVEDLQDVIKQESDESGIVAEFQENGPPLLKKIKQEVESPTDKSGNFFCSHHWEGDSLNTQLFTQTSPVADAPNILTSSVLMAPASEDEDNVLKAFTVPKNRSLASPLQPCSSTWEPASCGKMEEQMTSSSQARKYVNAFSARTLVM
Outline: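 Reporter mRNA is quantified by RT-PCR and capillary electrophoresis 24 h after dosing HepG2 cells transfected with cis-regulated reporter units, which track endogenous transcription factor activity. Gain and loss of signal are fitted versus DMSO baseline.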

[5] = molecular target: Nuclear respiratory factor 1 (Homo sapiens) (UniProt Q16656); experiment: ATG_NRF1_CIS: Attagene CIS-FACTORIAL HepG2 Assay for human Nuclear Respiratory Factor 1 (NRF1) Orphan Gene (AID 2282987); conditions: HepG2 NRF1 cis-element reporter, Attagene multiplex; actives raise or lower the signal
Chain of Nuclear respiratory factor 1 (Homo sapiens) (Q16656 whole entry, looked up): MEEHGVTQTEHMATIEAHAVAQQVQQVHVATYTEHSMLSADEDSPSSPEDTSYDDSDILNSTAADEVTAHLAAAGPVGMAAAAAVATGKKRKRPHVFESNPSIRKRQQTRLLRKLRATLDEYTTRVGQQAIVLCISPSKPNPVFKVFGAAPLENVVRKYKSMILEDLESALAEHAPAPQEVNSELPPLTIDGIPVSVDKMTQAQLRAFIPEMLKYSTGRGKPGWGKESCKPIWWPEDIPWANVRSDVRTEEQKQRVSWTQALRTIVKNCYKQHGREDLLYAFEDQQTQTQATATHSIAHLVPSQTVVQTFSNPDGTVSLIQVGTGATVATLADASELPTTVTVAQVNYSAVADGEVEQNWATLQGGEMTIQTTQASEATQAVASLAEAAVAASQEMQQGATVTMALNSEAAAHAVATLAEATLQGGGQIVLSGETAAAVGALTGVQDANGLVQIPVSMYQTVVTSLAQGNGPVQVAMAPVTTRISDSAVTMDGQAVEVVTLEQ
Outline: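 Endogenous NRF1-driven reporter transcription in transfected HepG2 cells after 24 h treatment. Readout: RT-PCR products, 6-FAM labelled and resolved by capillary electrophoresis; changes fitted both directions relative to DMSO.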

[6] = ATG_NFI_CIS: Attagene CIS-FACTORIAL HepG2 Assay for human Nuclear Factor I (NFI) (AID 2282989); conditions: HepG2 cis-regulatory reporter, NFI response element transcription; actives raise or lower the signal
Outline: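 HepG2, transient MRTU, 24 h exposure; RNA→cDNA→PCR→FAM label→HpaI→CE fluorescence. Bidirectional fit, DMSO = baseline.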

[7] = ATG_NF_kB_CIS: Attagene CIS-FACTORIAL HepG2 Assay for human Nuclear Factor Kappa B (NF-kB) (AID 2282991); conditions: HepG2 Attagene cis-factorial NF-kB reporter mRNA; actives raise or lower the signal
Outline: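 Readout is reporter transcript level, gain or loss versus DMSO, measured 24 h post-dose via RT-PCR, fluorescent labelling and capillary electrophoresis. Human HepG2 liver cells carried transiently transfected CIS reporter constructs reflecting endogenous factors.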

[8] = ATG_NRF2_ARE_CIS: Attagene CIS-FACTORIAL HepG2 Assay for human Nuclear Factor Erythroid 2 Related Factor 2 (NFR2) response to Antioxidant Response Elements (ARE) (AID 2282992); conditions: HepG2 Attagene ARE/NRF2 reporter, transcription factor activity; actives raise or lower the signal
Outline: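 Endogenous transcription factor activity in human liver HepG2 cells is tracked via a cis-element-driven reporter within a multiplexed set. mRNA induction is read by RT-PCR and capillary electrophoresis after 24 h, with DMSO as baseline.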

[9] = ATG_Oct_MLP_CIS: Attagene CIS-FACTORIAL HepG2 Assay for human Octamer-Binding Transcription Factor (Oct) (AID 2282993); conditions: HepG2 Attagene cis-factorial Oct reporter, mRNA; actives raise or lower the signal
Outline: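 Multiplexed cis-reporter assay in human liver HepG2 cells, 24 h incubation. Reporter RNA amplified and labelled, then resolved by capillary electrophoresis; DMSO serves as negative control and baseline.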

[10] = molecular target: Cellular tumor antigen p53 (Homo sapiens) (UniProt P04637); experiment: ATG_p53_CIS: Attagene CIS-FACTORIAL HepG2 Assay for human p53 Transcription Factor (AID 2282994); conditions: HepG2 p53 cis-element reporter, Attagene mRNA; actives raise or lower the signal
Chain of Cellular tumor antigen p53 (Homo sapiens) (P04637 whole entry, looked up, the tested form may be a part): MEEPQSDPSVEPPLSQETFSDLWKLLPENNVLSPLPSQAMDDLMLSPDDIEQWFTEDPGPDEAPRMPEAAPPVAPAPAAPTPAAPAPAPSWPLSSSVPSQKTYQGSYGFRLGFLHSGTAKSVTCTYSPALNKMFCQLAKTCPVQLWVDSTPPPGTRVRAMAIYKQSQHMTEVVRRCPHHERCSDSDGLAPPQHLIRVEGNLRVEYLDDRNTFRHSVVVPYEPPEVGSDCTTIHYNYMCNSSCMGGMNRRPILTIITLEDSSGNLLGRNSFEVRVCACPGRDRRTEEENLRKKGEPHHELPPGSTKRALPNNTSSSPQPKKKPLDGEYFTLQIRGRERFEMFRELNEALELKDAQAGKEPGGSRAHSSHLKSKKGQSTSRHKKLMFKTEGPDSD
Outline: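 Steps: transfect HepG2 with multiplexed cis reporter constructs; dose chemicals 24 h; extract RNA, reverse-transcribe, PCR-amplify reporter sequences; FAM-label, HpaI-digest, resolve fragments by CE. Activity fitted both directions relative to DMSO.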

[11] = BSK_3C_uPAR: BioMAP Diversity Plus: 3C Assay for Urokinase-type plasminogen activator receptor (uPAR) Biomarker Activity (AID 2282998); conditions: BioMAP 3C HUVEC, uPAR biomarker ELISA; actives raise or lower the signal
Outline: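 Dose primary human umbilical vein endothelial cells, incubate 24 h, measure cell-surface uPAR by ELISA, then fit the signal in both directions against the DMSO negative control.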

[12] = molecular target: human Peroxisome Proliferator-activated Receptor alpha (PPARa), PPARA (gene 5465) (UniProt Q07869); experiment: ATG_PPARa_TRANS: Attagene TRANS-FACTORIAL HepG2 Assay for human Peroxisome Proliferator-activated Receptor alpha (PPARa) (AID 2283001; active = hit-call score of the fitted dose curve at least 0.9, where 1 is the maximum)
Chain of human Peroxisome Proliferator-activated Receptor alpha (PPARa), PPARA (gene 5465) (Q07869 whole entry, looked up, the tested form may be a part): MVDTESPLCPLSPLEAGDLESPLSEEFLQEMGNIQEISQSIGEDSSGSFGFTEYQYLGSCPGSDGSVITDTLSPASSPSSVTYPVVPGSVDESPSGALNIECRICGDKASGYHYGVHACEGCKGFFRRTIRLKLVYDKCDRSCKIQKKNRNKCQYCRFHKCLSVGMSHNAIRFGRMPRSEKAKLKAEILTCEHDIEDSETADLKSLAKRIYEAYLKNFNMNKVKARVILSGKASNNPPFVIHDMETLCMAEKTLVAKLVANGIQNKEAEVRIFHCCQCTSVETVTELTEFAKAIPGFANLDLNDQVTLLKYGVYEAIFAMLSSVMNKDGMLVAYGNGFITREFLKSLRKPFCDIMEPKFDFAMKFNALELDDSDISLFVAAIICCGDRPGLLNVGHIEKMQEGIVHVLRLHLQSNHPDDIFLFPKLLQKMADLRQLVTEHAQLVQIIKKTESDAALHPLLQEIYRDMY
Outline: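 Transient HepG2 transfection, GAL4-UAS reporters, NR-Gal4 chimeras; 24 h compound exposure. Readout: reporter transcripts by RT-PCR, 6-FAM primer extension, HpaI digest, capillary electrophoresis. Positive direction vs DMSO baseline.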

[13] = molecular target: human Peroxisome Proliferator-activated Receptor delta (PPARd), PPARD (gene 5467) (UniProt Q03181); experiment: ATG_PPARd_TRANS: Attagene TRANS-FACTORIAL HepG2 Assay for human Peroxisome Proliferator-activated Receptor delta (PPARd) (AID 2283002; active = hit-call score of the fitted dose curve at least 0.9, where 1 is the maximum)
Chain of human Peroxisome Proliferator-activated Receptor delta (PPARd), PPARD (gene 5467) (Q03181 whole entry, looked up, the tested form may be a part): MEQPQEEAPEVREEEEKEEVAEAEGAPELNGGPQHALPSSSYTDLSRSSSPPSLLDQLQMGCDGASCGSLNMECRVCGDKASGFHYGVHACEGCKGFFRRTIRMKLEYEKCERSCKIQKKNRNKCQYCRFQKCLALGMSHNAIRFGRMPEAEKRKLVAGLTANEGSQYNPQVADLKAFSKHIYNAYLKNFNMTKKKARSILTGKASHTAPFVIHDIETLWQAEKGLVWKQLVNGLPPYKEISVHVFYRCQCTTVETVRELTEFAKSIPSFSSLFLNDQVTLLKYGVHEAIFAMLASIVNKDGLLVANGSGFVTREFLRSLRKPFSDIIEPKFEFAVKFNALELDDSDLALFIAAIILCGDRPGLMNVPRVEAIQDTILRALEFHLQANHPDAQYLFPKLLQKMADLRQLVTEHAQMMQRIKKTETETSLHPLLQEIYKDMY
Outline: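 HepG2 cells transiently transfected with GAL4-UAS multiplexed reporter units driven by exogenous chimeric NR-GAL4 proteins; 24 h compound exposure. Reporter mRNA measured by RT-PCR, 6-FAM primer extension, HpaI digestion and capillary electrophoresis; gain of signal fitted relative to DMSO.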

[14] = ATG_M_06_TRANS: Attagene TRANS-FACTORIAL HepG2 Assay for M06 Transcription Factor (Internal Marker) (AID 2282983; active = hit-call score of the fitted dose curve at least 0.9, where 1 is the maximum); conditions: HepG2 Attagene TRANS M06 internal marker reporter
Outline: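 Read-out: fluorescent reporter cDNA fragments resolved by capillary electrophoresis after RT-PCR and HpaI cut. Source cells were HepG2 carrying transfected multi-reporter GAL4 constructs, dosed 24 h. Increase over DMSO control analysed.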

[15] = ATG_M_32_TRANS: Attagene TRANS-FACTORIAL HepG2 Assay for M32 Transcription Factor (Internal Marker) (AID 2282984; active = hit-call score of the fitted dose curve at least 0.9, where 1 is the maximum;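 note: transcript level of a background control reporter unit measured by RT-PCR and capillary electrophoresis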); conditions: HepG2 Attagene TRANS M32 internal marker reporter
Outline: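 Read-out: fluorescent reporter cDNA fragments resolved by capillary electrophoresis after RT-PCR of total RNA. Transfected HepG2 cells were exposed to chemical for 24 h. Activity scored in the positive direction relative to DMSO.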

[16] = molecular target: Nuclear receptor subfamily 4 group A member 2 (Homo sapiens) (UniProt P43354); experiment: ATG_NURR1_TRANS: Attagene TRANS-FACTORIAL HepG2 Assay for human Nuclear Receptor Related Protein 1 (NURR1) (AID 2282985; active = hit-call score of the fitted dose curve at least 0.9, where 1 is the maximum); conditions: HepG2 Attagene TRANS reporter, mRNA readout
Chain of Nuclear receptor subfamily 4 group A member 2 (Homo sapiens) (P43354 whole entry, looked up, the tested form may be a part): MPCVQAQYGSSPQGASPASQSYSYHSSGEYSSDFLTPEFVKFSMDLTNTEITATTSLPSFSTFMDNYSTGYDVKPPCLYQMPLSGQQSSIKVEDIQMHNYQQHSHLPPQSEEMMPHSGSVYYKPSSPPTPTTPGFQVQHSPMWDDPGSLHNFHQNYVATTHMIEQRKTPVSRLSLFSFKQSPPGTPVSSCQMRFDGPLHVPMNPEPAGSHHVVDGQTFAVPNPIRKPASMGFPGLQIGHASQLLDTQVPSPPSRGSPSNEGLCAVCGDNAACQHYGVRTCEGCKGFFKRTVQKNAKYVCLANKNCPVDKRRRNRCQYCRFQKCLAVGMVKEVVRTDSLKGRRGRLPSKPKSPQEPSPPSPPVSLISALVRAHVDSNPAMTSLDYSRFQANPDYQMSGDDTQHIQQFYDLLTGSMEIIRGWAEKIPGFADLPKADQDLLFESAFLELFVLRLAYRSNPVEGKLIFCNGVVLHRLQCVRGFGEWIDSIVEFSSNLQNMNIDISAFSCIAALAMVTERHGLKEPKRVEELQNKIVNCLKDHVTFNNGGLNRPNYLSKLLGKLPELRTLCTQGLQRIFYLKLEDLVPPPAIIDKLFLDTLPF
Outline: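 Read-out: reporter mRNA induction by RT-PCR plus capillary electrophoresis with fluorescence detection, after 24 h dosing of transfected HepG2 cells. Exogenous NR-Gal4 chimera activity drives GAL4-UAS reporter; activity fitted upward versus DMSO.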

[17] = BSK_3C_TissueFactor: BioMAP Diversity Plus: 3C Assay for Tissue Factor Biomarker Activity (AID 2282997); conditions: BioMAP 3C HUVEC, tissue factor biomarker readout; actives raise or lower the signal
Outline: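 HUVEC, 3C system, 24 h post-dose; Tissue Factor by ELISA; bidirectional fit vs DMSO baseline.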

[18] = BSK_3C_VCAM1: BioMAP Diversity Plus: 3C Assay for Vascular cell adhesion molecule 1 (VCAM1) Biomarker Activity (AID 2282999); conditions: BioMAP 3C HUVEC, VCAM1 ELISA, cytokine-stimulated; actives raise or lower the signal
Outline: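 HUVEC primary cells, 24 h compound exposure; VCAM-1 by ELISA; gain/loss of signal fitted bidirectionally vs DMSO baseline.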

[19] = BSK_4H_Eotaxin3: BioMAP Diversity Plus: 4H Assay for Eotaxin 3 Biomarker Activity (AID 2283000); conditions: primary human endothelial cells (HUVEC); actives raise or lower the signal;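 note: CCL26 protein level quantified by ELISA in parallel with SRB cytotoxicity check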
Outline: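 Readout is Eotaxin-3 (CCL26) level by ELISA in primary human umbilical vein endothelial cells harvested 24 h after chemical exposure; activity fitted in both directions against DMSO control.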

[20] = molecular target: Myc proto-oncogene protein (Homo sapiens) (UniProt P01106); experiment: ATG_Myc_CIS: Attagene CIS-FACTORIAL HepG2 Assay for human Myelocytomatosis (Myc) Proto-Oncogene Transcription Factor (AID 2282990); conditions: HepG2, Attagene cis-reporter transcription factor activity; actives raise or lower the signal
Outline: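 Transiently transfected HepG2 cells bearing cis-promoter reporter units for endogenous transcription factors; 24 h exposure. Reporter mRNA measured by RT-PCR, 6-FAM primer extension, HpaI cut and capillary electrophoresis; bidirectional fit relative to DMSO.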

Measured: AC50

CCC12COCN1COC2
not listed: [14] | [15] | [16] | [17] | [18] | [19] | [20]
inactive: all other assays above

C=CCc1ccc2c(c1)OCO2
not listed: [2] | [13] | [20]
inactive: all other assays above

OCCOCCO
not listed: [7] | [10] | [12] | [14] | [16] | [20]
inactive: all other assays above

[O-][Cl+]O
not listed: [2] | [8] | [12] | [13] | [17] | [18] | [20]
inactive: all other assays above

Nc1ccc(Oc2ccc(N)cc2)cc1
not listed: [2] | [3] | [13] | [18] | [19] | [20]
inactive: all other assays above

C[C@]12C=CC3=C4CCC(=O)C=C4CC[C@H]3[C@@H]1CC[C@@H]2O
active: [6] 11.9 µM | [7] 19.8 µM and 70.6 µM and 40.3 µM | [9] 71.1 µM and 13.9 µM and 9.62 µM | [11] 7.23 µM | [18] 9.42 µM | [13] 73.6 µM
inactive: [1] | [2] | [3] | [14] | [15] | [16] | [4] | [5] | [6] | [7] | [9] | [19] | [12] | [13]

N#CC(Br)Br
inactive: [1] | [2] | [14] | [15] | [4] | [5] | [6] | [7] | [9] | [11] | [13]

Reference: PubChem BioAssay (EPA / NIEHS)
